In article doi:10.1101/2024.03.05.583629 one finds binding signal data, which are given here for 26 sequences.

For the test, the target named is pT7_6His-AlfaTag-HOXD13 (human, UniProt P35453 263-343). Nature of the test: PADIT-seq. The following applies: dsDNA, one strand shown.
Chain of pT7_6His-AlfaTag-HOXD13 (P35453 263-343): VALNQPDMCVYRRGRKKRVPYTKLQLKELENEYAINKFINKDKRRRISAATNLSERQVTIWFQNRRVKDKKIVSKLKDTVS
Sequence “CTCGAGGATATCAAGATCTGGCCTCGGCCCACTAAAAGGAACCTCTAGCTAGCCGACTCACTATAGGGATAATCGCCCTGAGCAAAGACC” had a binding signal of 1.42 ± 0.114 log2FC.

As for “CTCGAGGATATCAAGATCTGGCCTCGGCCAGGTAAAAGGAACCTCTAGCTAGCCGACTCACTATAGGGATAATCGCCCTGAGCAAAGACC”, the binding signal was determined as 0.0831 ± 0.0976 log2FC. To “CTCGAGGATATCAAGATCTGGCCTCGGCTTTTTACACGGAACCTCTAGCTAGCCGACTCACTATAGGGATAATCGCCCTGAGCAAAGACC” belongs 2.25 ± 0.079 log2FC; to “CTCGAGGATATCAAGATCTGGCCTCGGCGCGTGGCCGGGAACCTCTAGCTAGCCGACTCACTATAGGGATAATCGCCCTGAGCAAAGACC”, -1.04 ± 0.14 log2FC. As to “CTCGAGGATATCAAGATCTGGCCTCGGCGTTCTAAAAGGAACCTCTAGCTAGCCGACTCACTATAGGGATAATCGCCCTGAGCAAAGACC”, the binding signal is -0.197 ± 0.0802 log2FC. To “CTCGAGGATATCAAGATCTGGCCTCGGCATTTTAAAAGGAACCTCTAGCTAGCCGACTCACTATAGGGATAATCGCCCTGAGCAAAGACC” belongs 2.49 ± 0.0611 log2FC; to “CTCGAGGATATCAAGATCTGGCCTCGGCGGAATAAAAGGAACCTCTAGCTAGCCGACTCACTATAGGGATAATCGCCCTGAGCAAAGACC”, 0.87 ± 0.0838 log2FC.

“CTCGAGGATATCAAGATCTGGCCTCGGCGAAGTAAAAGGAACCTCTAGCTAGCCGACTCACTATAGGGATAATCGCCCTGAGCAAAGACC” gave a binding signal of 0.136 ± 0.0787 log2FC. To “CTCGAGGATATCAAGATCTGGCCTCGGCCGCCCAACTGGAACCTCTAGCTAGCCGACTCACTATAGGGATAATCGCCCTGAGCAAAGACC” belongs -1.02 ± 0.119 log2FC; to “CTCGAGGATATCAAGATCTGGCCTCGGCCGATTAAAAGGAACCTCTAGCTAGCCGACTCACTATAGGGATAATCGCCCTGAGCAAAGACC”, 1.2 ± 0.104 log2FC; to “CTCGAGGATATCAAGATCTGGCCTCGGCTATCTAAAAGGAACCTCTAGCTAGCCGACTCACTATAGGGATAATCGCCCTGAGCAAAGACC”, -0.377 ± 0.118 log2FC. To “CTCGAGGATATCAAGATCTGGCCTCGGCATTTTAGCTGGAACCTCTAGCTAGCCGACTCACTATAGGGATAATCGCCCTGAGCAAAGACC” belongs -0.225 ± 0.108 log2FC; to “CTCGAGGATATCAAGATCTGGCCTCGGCCTTTTAACTGGAACCTCTAGCTAGCCGACTCACTATAGGGATAATCGCCCTGAGCAAAGACC”, 1.7 ± 0.0719 log2FC. “CTCGAGGATATCAAGATCTGGCCTCGGCGTTTTATAGGGAACCTCTAGCTAGCCGACTCACTATAGGGATAATCGCCCTGAGCAAAGACC” returned a binding signal of 3.33 ± 0.0804 log2FC. The sequence “CTCGAGGATATCAAGATCTGGCCTCGGCTTTTTATATGGAACCTCTAGCTAGCCGACTCACTATAGGGATAATCGCCCTGAGCAAAGACC” returned a binding signal of 3.25 ± 0.0873 log2FC. To “CTCGAGGATATCAAGATCTGGCCTCGGCCGCACGCGCGGAACCTCTAGCTAGCCGACTCACTATAGGGATAATCGCCCTGAGCAAAGACC” belongs -0.992 ± 0.148 log2FC; to “CTCGAGGATATCAAGATCTGGCCTCGGCTTTTTAGTAGGAACCTCTAGCTAGCCGACTCACTATAGGGATAATCGCCCTGAGCAAAGACC”, 1.62 ± 0.0952 log2FC; to “CTCGAGGATATCAAGATCTGGCCTCGGCCGCCCATTTGGAACCTCTAGCTAGCCGACTCACTATAGGGATAATCGCCCTGAGCAAAGACC”, -0.832 ± 0.113 log2FC. To “CTCGAGGATATCAAGATCTGGCCTCGGCCACGTAAAAGGAACCTCTAGCTAGCCGACTCACTATAGGGATAATCGCCCTGAGCAAAGACC” belongs 1.76 ± 0.0916 log2FC; to “CTCGAGGATATCAAGATCTGGCCTCGGCAGTCTAAAAGGAACCTCTAGCTAGCCGACTCACTATAGGGATAATCGCCCTGAGCAAAGACC”, -0.665 ± 0.0999 log2FC; to “CTCGAGGATATCAAGATCTGGCCTCGGCCATTTAAAAGGAACCTCTAGCTAGCCGACTCACTATAGGGATAATCGCCCTGAGCAAAGACC”, 2.3 ± 0.0841 log2FC.

“CTCGAGGATATCAAGATCTGGCCTCGGCCGCCCAACAGGAACCTCTAGCTAGCCGACTCACTATAGGGATAATCGCCCTGAGCAAAGACC” showed a binding signal of -0.724 ± 0.117 log2FC. To “CTCGAGGATATCAAGATCTGGCCTCGGCATTTTATTCGGAACCTCTAGCTAGCCGACTCACTATAGGGATAATCGCCCTGAGCAAAGACC” belongs 1.83 ± 0.0742 log2FC; to “CTCGAGGATATCAAGATCTGGCCTCGGCTTAATAAAAGGAACCTCTAGCTAGCCGACTCACTATAGGGATAATCGCCCTGAGCAAAGACC”, 2.67 ± 0.0794 log2FC. To “CTCGAGGATATCAAGATCTGGCCTCGGCTCCCTAAAAGGAACCTCTAGCTAGCCGACTCACTATAGGGATAATCGCCCTGAGCAAAGACC” belongs -0.0391 ± 0.141 log2FC; to “CTCGAGGATATCAAGATCTGGCCTCGGCTCCATAAAAGGAACCTCTAGCTAGCCGACTCACTATAGGGATAATCGCCCTGAGCAAAGACC”, 2.64 ± 0.0916 log2FC.
